Source: PubChem BioAssay (National Center for Advancing Translational Sciences (NCATS))
In the library only some 21% were active in any assay of this set; here they are far more common.
Pf growth 48h = inhibits P. falciparum growth in the first generation, 48 h; P. falciparum luciferase growth in erythrocytes, 48 h; Potency, µM (doses to about 28.7 µM), for inactives: at the top dose activity change, negative = inhibition, hits mostly inhibitors; hit rate 5.9% among 310,000; AID 504832; further: potency means the concentration at half of the fitted maximal effect; on the % scale 0 is the no-effect control and ±100 the full control effect
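Compounds are pin-transferred into medium, infected erythrocytes (2% hematocrit, 0.1% parasitemia final) are added, and plates sit one parasite generation at 37 C in 5% CO2. Detection reagent is then added and luminescence measured.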
HCMV inh = human cytomegalovirus inhibition; HFF cells, HCMV-luciferase reporter, 72 h; hits give low values; hit rate 4.5% among 410,000; AID 1259415; activity change, negative = inhibition, % at 57.5 µM; in the data active means activity change below about -60%; inconclusive means no clear call, values can overlap the other calls; inactive means above about -39%; further: on the % scale 0 is the no-effect control and ±100 the full control effect
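Human foreskin fibroblasts infected with luciferase-reporter HCMV at MOI 1 PFU/cell, compounds at two doses. Luciferase measured 72 h post infection; normalized to buffer-only basal and Salinomycin (10uM) controls.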
Pf growth 96h = inhibits malaria parasite growth, 96 h; P. falciparum luciferase reporter growth, 96 h; hit rate 6.9% among 320,000; Potency, µM (series often up to 28.7 µM), inactives show top-dose activity change, negative = inhibition, most hits filed as inhibitors; AID 504834; further: potency means the concentration at half of the fitted maximal effect; on the % scale 0 is the no-effect control and ±100 the full control effect
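Readout is luminescence from an integrated firefly luciferase in P. falciparum. Red cells, 2% hematocrit and 0.05% parasitemia final, were cultured with compound through two parasite generations (96 hours) at 37 C, 5% CO2.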
Shiga toxin inh = blocks Shiga toxin action in Vero cells; Vero cells, Shiga toxin protein synthesis inhibition reporter; inhibition, % at 38.7 µM; AID 2315; hit rate 9.2% among 290,000; in the data active means inhibition mostly above about 28%, no sharp cut-off; inactive means mostly below about 43%; further: 0% is about no effect
CHX counter = counter-screen hit for Shiga toxin inhibitors, cycloheximide; cell reporter, cycloheximide protein synthesis inhibition counterscreen; max response, %; hit rate 12% among 300,000; AID 2314; in the data active means max response mostly above about 13%, no sharp cut-off; inactive means mostly below about 14%; further: read at 38.3 µM for the half of the compounds with a filed dose; 0% is about no effect
HCV inh = HCV inhibition. Huh7.5.1 HCVcc-Cre infection, luciferase reporter, 44 h. Potency, µM (top dose mostly 41.8 µM), without a hit: top-dose activity change, negative = inhibition, actives largely listed as inhibitors. hit rate 3.4% among 340,000; further: potency means the concentration at half of the fitted maximal effect; on the % scale 0 is the no-effect control and ±100 the full control effect
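Compounds are dispensed onto cells plated 4 h earlier at 1,000 per well, with HCVcc-Cre virus (about 0.5 moi) added next. Following 44 h of culture, luminescent signal is measured for 15 sec after 15 min with substrate at room temperature.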
* = called active by the depositor; [ ] = another dose, or the depositor's remark. Unless noted, the call rests on the fitted dose curve; in most records, active means well fitted inhibition curve with a large enough effect; inconclusive means small, poorly fitted or top-dose-only effect, or another doubt; inactive means no such curve, though single readings can be large or run the other way.

`COc1ccc(OC)c(Nc2ncnc3sc(-c4ccccc4)cc23)c1` gave Pf growth 48h -0.8%, HCMV inh 3.1, Pf growth 96h 0.0%, Shiga toxin inh -0.3, CHX counter 1.5 and HCV inh inconclusive.
`CC(C)(C)C1CCC2(CC1)NC(=S)N(c1ccccc1)N2` (stereo not given) gave Pf growth 48h inconclusive, HCMV inh 21.5, Pf growth 96h inconclusive, Shiga toxin inh 42.4*, CHX counter 23.8* and HCV inh -3.6%.
Screening CCCc1cc(C(=O)NCc2ccccc2)no1 returned Pf growth 48h 56.5%, HCMV inh 25.0, Pf growth 96h 286.6%, Shiga toxin inh 58.8*, CHX counter 26.6* and HCV inh 4.9%.
`COc1ccc2[nH]c(C(=O)N/N=C/c3ccccc3OC)cc2c1` gave HCMV inh -3.0, Pf growth 96h inconclusive, Shiga toxin inh 26.9, CHX counter 10.7 and HCV inh -10.3%.
For CC1CCCCN1C(=O)c1ccc(CS(=O)(=O)Cc2ccccc2)cc1 (stereo not given) the results were Pf growth 48h -24.1%, HCMV inh -22.4, Pf growth 96h inconclusive, Shiga toxin inh 10.4, CHX counter -3.0 and HCV inh -5.5%.
Screening CC(=O)c1ccc(N2CCN(C(=O)NCc3noc4ccc(C)cc34)CC2)cc1 returned HCMV inh -1.8.
Screening CC(C)(C)c1ccc(C(=O)/C(C#N)=C/c2cccs2)cc1 returned Pf growth 48h 4.2%, HCMV inh 53.0, Pf growth 96h -21.0%, Shiga toxin inh 73.2*, CHX counter 33.4* and HCV inh -1.7%.
Screening Cc1ccc(C)c(CNC(=O)C2CCN(c3nc4ccccc4nc3C(F)(F)F)CC2)c1 returned HCMV inh 8.0.
Cn1cc(CN2CCC(C(=O)Nc3cccc(-c4cccc(F)c4)c3)CC2)cn1 was read as Pf growth 48h -26.2%, HCMV inh -1.2, Pf growth 96h inconclusive, Shiga toxin inh -13.0, CHX counter -3.7 and HCV inh 10µM*.
`Cc1ccccc1NC(=O)C1(C)Cc2ccccc2C(=O)O1` (stereo not given) gave Pf growth 48h inconclusive, HCMV inh -31.1, Pf growth 96h inconclusive, Shiga toxin inh -3.4, CHX counter -1.4 and HCV inh -3.5%.
Screening C=CCn1cnc2c(c1=O)c1nc3ccccc3nc1n2/N=C/c1ccccn1 returned Pf growth 48h -4.0%, HCMV inh -27.8, Pf growth 96h 1.85µM*, Shiga toxin inh 13.8 and CHX counter -2.7.
Screening Cc1ccc(SC(C)C(=O)Nc2ccccc2-c2ccccc2)cc1 (stereo not given) returned Pf growth 48h -18.2%, HCMV inh inconclusive, Pf growth 96h 13.1µM*, Shiga toxin inh -14.5, CHX counter -1.9 and HCV inh inconclusive.
Cc1nn(-c2ccccc2)c2c1C(c1ccc(Cl)cc1)N(c1ccccc1)C(=O)N2 (stereo not given) was read as Pf growth 48h 13.1µM*, HCMV inh inconclusive, Pf growth 96h 13.1µM*, Shiga toxin inh -13.5, CHX counter -1.7 and HCV inh inconclusive.
Screening Cc1cc(=O)[nH]c2ccc(S(=O)(=O)NC3CCCCC3)cc12 returned Pf growth 48h 0.0%, HCMV inh 34.9, Pf growth 96h 10.4µM*, Shiga toxin inh -2.6, CHX counter 1.8 and HCV inh -0.9%.
`CCC1CCCCN1C(=O)c1ccc(OC2CCN(C(=O)C3CC3)CC2)cc1` (stereo not given) gave Pf growth 48h -9.5%, HCMV inh -23.4, Pf growth 96h -7.4%, Shiga toxin inh 26.1, CHX counter -2.5 and HCV inh -8.8%.
Screening CN(CCCC(=O)O)S(=O)(=O)c1ccc2c(c1)C(=O)c1cc(S(=O)(=O)N(C)CCCC(=O)O)ccc1-2 returned Pf growth 48h 18.5%, HCMV inh 68.0, Pf growth 96h -13.4%, CHX counter -2.2 and HCV inh 16.2%.
For Cc1ccc(NC(=O)CSc2nccn2Cc2ccccc2)cc1C the results were Pf growth 48h 24.9%, HCMV inh 9.0, Pf growth 96h 44.3%, Shiga toxin inh 99.4, CHX counter 47.9* and HCV inh -16.1%.
Cc1ccc(-c2csc(NC(=O)CSc3nc(C)cs3)n2)cc1 was read as Pf growth 48h 174.5%, HCMV inh 66.3, Pf growth 96h 68.2%, Shiga toxin inh 110.6*, CHX counter 41.8* and HCV inh inconclusive.
CC(C)n1c(SCC(=O)Nc2nc3c(s2)CCCC3)nc2c1c(=O)n(C)c(=O)n2C was read as Pf growth 48h inconclusive, HCMV inh -60.2*, Pf growth 96h -11.5%, Shiga toxin inh -9.5, CHX counter 1.8 and HCV inh -3.4%.
